# Experimental data published in PubChem BioAssay.
# Several values for one entry are separate records, joined by “and”; a condition that tells them apart may be missing. Equal values may be shown once. Activity calls are given as the source filed them. Rule as the data show it, unless noted: active = inhibition above about 80%; inactive = the rest.
# Key:
# [1] = test system: Aerobactin synthetase IucA (Klebsiella pneumoniae); assay: IucA aerobactin synthetase inhibitors, biochemical, Tocris library, absorbance (AID 1345561; call rule not given here;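 also: 100% = enzyme without compound and 0% = no enzyme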); settings: purified IucA enzyme assay, absorbance (OD) read-out; stronger effect = lower value;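 tested at 8 µM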
# [2] = sensitizers of A549 cells to miR-34 induction, primary screen, imaging, A549 dox-inducible miR-34, nuclei and caspase counts (AID 1347080;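 active = compounds whose cell count with miR-34 switched on is under 0.7 times the count with it off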); settings: A549 miR-34 inducible, Hoechst nuclei count, 48 h
# [3] = viability rescue of complex I mutant cybrids, primary screen, cell-based, galactose medium, ATP luminescence (AID 1645843;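 active = z-score of at least 1.8 in each of two replicates, scored against plate mean and spread of sample wells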;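 also: positive z means more ATP and so rescue of galactose-driven cybrid death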); settings: complex I mutant cybrid cells, 72 h, stronger effect = higher value
# [4] = LFS_MB_P medulloblastoma growth inhibition, cell-based, chromothripsis tumors, cisplatin or BGB combos (AID 1671449); settings: LFS_MB_P medulloblastoma cells;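 also: cells exposed for 96 hours; 0% = vehicle DMSO and 100% = killing by high DMSO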
# [5] = HDN33 neuroblastoma growth inhibition, cell-based, chromothripsis tumors, cisplatin or BGB combos (AID 1671450); settings: HDN33 neuroblastoma cells, stronger effect = higher value;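 also: cells exposed to compound for four days; 0% = vehicle DMSO and 100% = cell killing by high DMSO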
# [6] = ICB984 medulloblastoma cell growth inhibition, synergistic combos for chromothripsis tumors, cisplatin or BGB combos (AID 1671451; call rule not given here;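 also: cells exposed for 96 hours before readout; 0% = vehicle DMSO and 100% = killing by high DMSO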); settings: ICB984 medulloblastoma cells, drug combinations, stronger effect = higher value
# [7] = LFS_MB_1R medulloblastoma cell growth inhibition, synergistic combos for chromothripsis tumors, cisplatin or BGB combos (AID 1671452); settings: LFS_MB_1R medulloblastoma cells, stronger effect = higher value;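 also: cells exposed for 96 hours before readout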
# [8] = HTB85 osteosarcoma cell growth inhibition, synergistic combos for chromothripsis tumors, BGB or cisplatin IC20 combos (AID 1671453); settings: HTB85 osteosarcoma cells, drug combinations, stronger effect = higher value;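 also: cells exposed for 96 hours before readout; 0% = vehicle DMSO and 100% = high DMSO killing control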
# [9] = CRL2098 osteosarcoma cell growth inhibition, synergistic combos for chromothripsis tumors, BGB or cisplatin IC20 combos (AID 1671454); settings: CRL2098 osteosarcoma cells, drug combinations, stronger effect = higher value;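 also: cells exposed for 96 h before readout; 0% = vehicle DMSO and 100% = killing by high DMSO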
# [10] = HD-MB03 medulloblastoma cell growth inhibition, synergistic combos for chromothripsis tumors, BGB or cisplatin IC20 combos (AID 1671455; in the data active = inhibition above about 83%;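 also: 0% = vehicle DMSO and 100% = high DMSO as cytotoxic control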); settings: HD-MB03 medulloblastoma cells, stronger effect = higher value
# [11] = UWB1.289 ovarian carcinoma cell growth inhibition, synergistic combos for chromothripsis tumors, BGB or cisplatin combos (AID 1671456); settings: UWB1.289 ovarian carcinoma cells, stronger effect = higher value;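 also: cells exposed to compound for four days; 0% = vehicle DMSO and 100% = killing by high DMSO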
# [12] = LFS_MB_2R medulloblastoma cell growth inhibition, synergistic combos for chromothripsis tumors, cisplatin combos (AID 1671457); settings: LFS_MB_2R medulloblastoma cells, stronger effect = higher value;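 also: cells exposed to compound for four days before readout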
# [13] = MDA-MB-436 breast carcinoma cell growth inhibition, synergistic combos for chromothripsis tumors, BGB or cisplatin combos (AID 1671458; call rule not given here;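 also: cells exposed for 96 hours; 0% = vehicle DMSO and 100% = killing by high DMSO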); settings: MDA-MB-436 breast carcinoma growth inhibition, drug combinations, stronger effect = higher value
# [14] = UWB1.289_BRCA1 ovarian cancer growth, cell-based, BGB or cisplatin combinations (AID 1671459); settings: UWB1.289 BRCA1 ovarian carcinoma, drug combinations, stronger effect = higher value
# [15] = human astrocyte viability loss, single and combined drugs, cytotoxicity control for chromothriptic childhood tumor combination screen, cell-based, BGB or cisplatin IC20 combos (AID 1671460); settings: Human astrocytes, drug combinations, stronger effect = higher value;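 also: cells exposed to compounds for 96 hours before viability readout; 0% = vehicle and 100% = killing control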
# [16] = growth inhibition of BT084 medulloblastoma cells, cell-based, ICGC_MB145, cisplatin and BGB IC40 combos (AID 1671461); settings: drug combinations, stronger effect = higher value;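 also: cells exposed to drugs for 96 hours; 0% = vehicle DMSO and 100% = high DMSO full killing control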
# [17] = growth inhibition of RCMB18 medulloblastoma cells, cell-based, cisplatin and BGB IC40 combos (AID 1671462); settings: stronger effect = higher value;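 also: cells exposed to compound for four days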
# [18] = growth inhibition of CRL1545 osteosarcoma cells, cell-based, cisplatin and BGB IC20 combos (AID 1671464); settings: stronger effect = higher value;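 also: cells exposed to compound for 96 hours before readout; 0% = vehicle DMSO and 100% = high DMSO killing control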
# [19] = circadian clock period modulators, cell-based, LOPAC library, luminescence reporter (AID 2774; call rule not given here;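 also: values are relative to mean of DMSO wells on each plate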); settings: circadian reporter cells, at 7 µM, actives lie on both sides
# [20] = test system: Hepatitis C virus NS3 helicase; assay: HCV NS3 helicase inhibitors, primary screen, biochemical, fluorescence polarization, LOPAC1280 library (AID 687035; in the data active = inhibition above about 37%); settings: Purified HCV NS3 helicase, Cy5-dT15 ssDNA binding fluorescence polarization; stronger effect = higher value; concentration not given here
# [21] = Cy5 fluorescence quenching or enhancement artefacts, artefact control for HCV NS3 helicase inhibitor project, biochemical, LOPAC1280 (AID 687037; call rule not given here); settings: Cy5-DNA-NS3h complex fluorescence interference counterscreen
# [22] = hESC survival regulators, cell-based (AID 493140; call rule not given here;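 also: cells exposed to compounds for four days before counting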); settings: human embryonic stem cell survival screen; stronger effect = higher value
# [23] = stronger effect = lower value, cell number ratio, induced over uninduced
# [24] = measured here: relative caspase fold change +Dox/-Dox
# [25] = measured here: total cells with miR-34 induction, stronger effect = lower value
# [26] = measured here: total cells without miR-34 induction
# [27] = measured here: combination with BGB IC40, at 0.05 µM
# [28] = measured here: with BGB IC20 combination, at 0.5 µM
# [29] = measured here: with cisplatin IC20 combination, at 0.5 µM
# [30] = measured here: combination with cisplatin, at 0.5 µM
# [31] = measured here: combination with cisplatin, at 5 µM
structure (smiles),measurement,setting,value
O=C(NCCCCN1CCN(c2cccc(Cl)c2Cl)CC1)c1ccc2c(c1)Cc1ccccc1-2,remaining activity,[1],111% (inactive)
same,fold change,[2]; [23],0.929 (inactive)
same,fold change,[2]; [24],1.33
same,cell count,[2]; [25],8390
same,cell count,[2]; [26],9030
same,z-score,[3],-0.17 (inactive)
CC(C)Oc1ccc2c(=O)c3cc(C(=O)O)ccc3oc2c1,remaining activity,[1],93.9% (inactive)
same,fold change,[2]; [23],1.01 (inactive)
same,fold change,[2]; [24],1.37 and 0.638
same,cell count,[2]; [25],5920 and 8510
same,cell count,[2]; [26],5860 and 8390
same,z-score,[3],0.015 (inactive)
CC[N+](C)(CC)CC(=O)Nc1c(C)cccc1C,remaining activity,[1],109% (inactive)
same,fold change,[2]; [23],0.963 (inactive)
same,fold change,[2]; [24],0.801
same,cell count,[2]; [25],8930
same,cell count,[2]; [26],9270
same,z-score,[3],0.265 (inactive)
O=c1[nH]cnc2ccccc12,remaining activity,[1],102% (inactive)
same,fold change,[2]; [23],0.942 (inactive)
same,fold change,[2]; [24],1.88
same,cell count,[2]; [25],8900
same,cell count,[2]; [26],9450
same,z-score,[3],-0.085 (inactive)
same,inhibition,"[4]; at 0.5 µM, stronger effect = higher value",-17.1% (inactive)
same,inhibition,"[4]; measured here: combination with BGB IC20, at 0.005 µM",-35.2%
same,inhibition,"[4]; measured here: combination with BGB IC40, at 0.005 µM",-30.5%
same,inhibition,[4]; [27],-20.2%
same,inhibition,"[4]; measured here: combination with cisplatin, at 0.5 µM, stronger effect = higher value",-41%
same,inhibition,"[4]; measured here: combination with cisplatin, at 5 µM, stronger effect = higher value",-52.6%
same,inhibition,"[5]; BGB combo, at 5 µM",-24.4%
same,inhibition,[5]; at 0.5 µM,-4.24% (inactive)
same,inhibition,"[5]; cisplatin combo, at 5 µM",7.34%
same,inhibition,[5]; [28],2.06%
same,inhibition,[5]; [29],-23.5%
same,inhibition,"[5]; single agent, at 5 µM",3.32%
same,inhibition,"[6]; BGB IC20 combo, at 0.005 µM",-9.29%
same,inhibition,"[6]; BGB IC40 combo, at 0.005 µM",-31.8%
same,inhibition,"[6]; BGB IC40 combo, at 0.05 µM",-19.2%
same,inhibition,[6]; at 0.5 µM,-16.4% (inactive)
same,inhibition,"[6]; cisplatin combo, at 0.05 µM",-23.5%
same,inhibition,"[6]; cisplatin combo, at 0.5 µM",-12.5%
same,inhibition,"[6]; cisplatin combo, at 5 µM",-22.5%
same,inhibition,"[6]; measured here: 5 uM single agent, at 5 µM",-4.22%
same,inhibition,[7]; at 0.5 µM,-18.8% (inactive)
same,inhibition,[7]; [27],-25.1%
same,inhibition,[7]; [30],-17.4%
same,inhibition,[7]; [31],-38.3%
same,inhibition,[8]; at 0.5 µM,-3.81% (inactive)
same,inhibition,"[8]; measured here: with BGB IC20, at 0.5 µM",-2.72%
same,inhibition,"[8]; measured here: with BGB IC20, at 5 µM",7.21%
same,inhibition,"[8]; measured here: with cisplatin IC20, at 0.5 µM",2.1%
same,inhibition,"[8]; measured here: with cisplatin IC20, at 5 µM",-54.4%
same,inhibition,"[8]; single agent, at 5 µM",-7.3%
same,inhibition,[9]; at 0.5 µM,-61.6% (inactive)
same,inhibition,"[9]; measured here: combination with BGB at IC20, at 0.5 µM",-35.5%
same,inhibition,"[9]; measured here: combination with cisplatin at IC20, at 0.5 µM",-103%
same,inhibition,[10]; at 0.5 µM,4.79% (inactive)
same,inhibition,"[10]; measured here: combo with BGB at IC20, at 0.5 µM",10.7%
same,inhibition,"[10]; measured here: combo with cisplatin at IC20, at 0.5 µM",11.6%
same,inhibition,[11]; at 0.5 µM,2.5% (inactive)
same,inhibition,"[11]; measured here: inhibition with BGB combination, at 0.05 µM",-5.21%
same,inhibition,"[11]; measured here: inhibition with cisplatin combination, at 0.05 µM",-17.2%
same,inhibition,[12]; at 0.5 µM,-8.8% (inactive)
same,inhibition,[12]; [30],-21.4%
same,inhibition,[12]; [31],-15.8%
same,inhibition,[13]; at 0.5 µM,-5.02% (inactive)
same,inhibition,"[13]; measured here: BGB combination, at 0.5 µM",-15%
same,inhibition,"[13]; measured here: BGB combination, at 5 µM",-20.2%
same,inhibition,"[13]; measured here: cisplatin combination, at 0.5 µM",-1.15%
same,inhibition,"[13]; measured here: cisplatin combination, at 5 µM",-18.2%
same,inhibition,"[14]; BGB combination, concentration series, at 5 µM",11.1%
same,inhibition,[14]; at 0.5 µM,0.09% (inactive)
same,inhibition,"[14]; cisplatin combination, concentration series, at 5 µM",-4.56%
same,inhibition,[15]; at 0.5 µM,12.5% (inactive)
same,inhibition,"[15]; measured here: combo with BGB IC20, at 0.5 µM",-1.33%
same,inhibition,"[15]; measured here: combo with cisplatin IC20, at 0.5 µM",21.8%
same,inhibition,[16]; at 0.5 µM,-14% (inactive)
same,inhibition,"[16]; cisplatin combination, at 0.5 µM",-49.4%
same,inhibition,"[16]; cisplatin combination, at 5 µM",-11.8%
same,inhibition,"[16]; measured here: BGB IC40 combination 0.05 uM, at 0.05 µM",-51.7%
same,inhibition,"[16]; single agent, at 5 µM",12.2%
same,inhibition,[17]; at 0.5 µM,-16.1% (inactive)
same,inhibition,"[17]; cisplatin combo, at 5 µM",-26.7%
same,inhibition,"[17]; measured here: BGB IC40 combination, at 0.05 µM",-1.26%
same,inhibition,[17]; [30],-25.5%
same,inhibition,"[17]; single agent, at 5 µM",-13.2%
same,inhibition,[18]; at 0.5 µM,0.67% (inactive)
same,inhibition,[18]; [28],-3.84%
same,inhibition,[18]; [29],1.34%
same,inhibition,"[18]; single agent, at 0.05 µM",-24.3%
same,inhibition,"[18]; single agent, at 5 µM",-5.49%
CC#CCOC(=O)C1=CCCN(C)C1,remaining activity,[1],109% (inactive)
same,fold change,[2]; [23],0.936 (inactive)
same,fold change,[2]; [24],0.732
same,cell count,[2]; [25],8580
same,cell count,[2]; [26],9170
same,z-score,[3],-0.46 (inactive)
N#C/C(=C\c1ccc(O)c(O)c1)C(=O)Nc1ccccc1,period change,[19],0.11 h (inactive)
same,inhibition,[20],-2% (inactive)
same,fluorescence ratio (interference),[21],0.9 (inactive)
same,remaining activity,[1],117% (inactive)
same,fold change,[2]; [23],1.02 (inactive) and 0.911 (inactive)
same,fold change,[2]; [24],0.933 and 1.77
same,cell count,[2]; [25],7050 and 7400
same,cell count,[2]; [26],6920 and 8120
same,z-score,[3],-1.14 (inactive) and -0.745 (inactive)
N#C/C(=C\c1ccc(O)c(O)c1)C(N)=O,survival,[22],73 (inactive)
same,remaining activity,[1],122% (inactive)
same,fold change,[2]; [23],0.887 (inactive)
same,fold change,[2]; [24],1.74
same,cell count,[2]; [25],9080
same,cell count,[2]; [26],10200
same,z-score,[3],-0.47 (inactive)
